In ChEMBL document CHEMBL1157539, “Thousands of chemical starting points for antimalarial lead identification” (Nature, 2010):

Tests used:
Assay type in all cases: functional
Plasmodium falciparum [1] = assay: GSK_TCMDC: Inhibition of Plasmodium falciparum 3D7 in whole red blood cells, using parasite LDH activity as an index of growth. Test compounds present at 2uM
Plasmodium falciparum [2] = assay: GSK_TCMDC: Inhibition of Plasmodium falciparum Dd2 in whole red blood cells, using parasite LDH activity as an index of growth. Test compounds present at 2uM
HepG2 = assay: GSK_TCMDC: Percent inhibition of human HepG2 cell line. Test compounds present at 10uM.

| Structure (SMILES) | Inhibition (Plasmodium falciparum [1]) | Inhibition (Plasmodium falciparum [2]) | Inhibition (HepG2) |
| --- | --- | --- | --- |
| Cc1[nH]c(/C=C2\C(=O)Nc3ccc(S(=O)(=O)Cc4c(Cl)cccc4Cl)cc32)c(C)c1C(=O)N1CCC[C@@H]1CN1CCCC1 [PHA-665752] | 85% | 92% | 33% |
| O=C(Nc1ccc(CC(=O)N2CCc3cc(Cl)c(N4CCN(C/C=C/c5ccccc5)CC4)cc32)cc1)Nc1cccc([N+](=O)[O-])c1 | 95% | 27% | 0% |
| COc1ccc(C2CCN(CCN3CCC(NC(=O)c4cccc(-c5ccncc5)c4)CC3)CC2)c(OC)c1 | 94% | 24% | 7% |
| COc1ccc2c(NN=Cc3ccc(F)cc3)ccnc2c1 | 100% | 99% | 14% |
| CNc1ccc(CNCc2cccc(-c3ccc(-c4nc5cccc(C)c5[nH]4)cc3)c2)cc1.O=C(O)C(F)(F)F | 100% | 83% | 26% |
| COc1cccc(CNC(=O)c2cccc(-c3cccc(CN4CCC(N5CCCC5)CC4)c3)n2)c1.O=C(O)C(F)(F)F | 100% | 76% | 22% |
| O=C(Nc1ccc(CCNC2=NCCN2)cc1)Nc1ccc(CCNC2=NCCN2)cc1 | 90% | 66% | 6% |
| Oc1ccc2nc(NCCCc3ccccc3)nc(NCCCc3ccccc3)c2c1 | 100% | 93% | 5% |
| Cc1cccc(/C=C/C(=O)NC2CCC(N3CCC(c4ccccc4C)CC3)CC2)c1 (centres undefined) | 92% | 20% | 67% |
| CCc1cc(-c2onc(C)c2-c2cc3ccccc3o2)c(O)cc1OC | 95% | 33% | 48% |
| O=C(c1cccc(-c2noc(C(F)(F)F)n2)c1)N1CCN(c2nsc3ccccc23)CC1 | 90% | 81% | 18% |
| COc1ccc(Cl)cc1NC(=O)CN(C)C(=O)c1cnn(-c2ccccc2)n1 | 100% | 99% | 0% |
| COc1cc(NCC(O)CNc2cc(OC)c3ccccc3n2)nc2ccccc12 | 100% | 93% | 42% |
| CCCCNC[C@@H](O)[C@H](Cc1ccccc1)NC(=O)c1cc(NCC)cc(N2CCCCS2(=O)=O)c1.Cl | 99% | 98% | 11% |
| O=C(Nc1ccc(OC2CCN(Cc3ccccc3)CC2)c(Cl)c1)c1ccc(F)cc1.O=C(O)C(F)(F)F | 94% | 92% | 30% |
| CN(C)c1ccc(OCCCCCCOc2ccccc2)cc1.Cl | 85% | 68% | 0% |
| CN1CCN(Cc2ccc(-c3ccc4ncnc(Nc5ccc(OCc6ccccc6)cc5)c4c3)o2)CC1 | 97% | 90% | 9% |
| CN1CCC(NCc2ccc(-c3ccc(S(=O)(=O)NCc4ccccc4)c(F)c3)cc2)CC1.O=C(O)C(F)(F)F | 99% | 89% | 53% |
| COc1ccc(NC(=O)NC2CCN(CCCCCNC(=O)/C=C/c3ccc(Cl)c(Cl)c3)C2)c(OC)c1 (centres undefined) | 96% | 9% | 24% |
| COc1ccc2nc(N3CCN(C(=O)OC(C)(C)C)CC3)nc(NCCCc3ccccc3)c2c1 | 100% | 95% | 9% |
| O=C(NCCCN1CCN(c2cccc(Cl)c2)CC1)c1ccc(-c2nc3cc(Cl)c(Cl)cc3[nH]2)cc1 | 98% | 95% | 3% |
| COc1ccc(COc2cc(NCCCN)nc3ccccc23)cc1 | 100% | 5% | 3% |
| COc1ccc(C(=O)N2CCN(c3ccc([N+](=O)[O-])c(NC4CC4)c3)CC2)cc1Br | 99% | 68% | 6% |
| COc1cccc(-c2ccc3ccnc(N)c3c2)c1.O=C(O)C(F)(F)F | 100% | 93% | 40% |
| CCOC(=O)NCC(=O)Nc1cccc(-c2cccc(-c3nc4cc(C(F)(F)F)ccc4[nH]3)c2)c1 | 91% | 34% | 59% |
| CCCCNC(=N)c1ccc(OCCCCCOc2ccc(C(=N)NCCCC)cc2)cc1.Cl | 99% | 99% | 19% |
| Cc1cc(N2CCCC2)nc(Nc2ccc(NC(=O)Nc3ccccc3)cc2)n1 | 99% | 100% | 35% |
| Cc1ccc(OCC2CCN(c3ncc(C(=O)NC4CC4)cc3Cl)CC2)cc1 | 88% | 72% | 2% |
